Measurements from the supplement of paper PMC6279402.
Where a name gives a salt, the structure may show the parent alone. ± gives the standard deviation of the averaged measurements.

Test system: A549
Assay: relative viability (normalised to negative control = 1, bortezomib = 0) (fraction); higher = less cytotoxic
Conditions: inflammatory serum-free RHB-A with cytokines + LPS, 5 d + 24 h CellTiter-Blue
[1] = compound 30 nM, GSK126 pretreatment: 5 uM GSK126
[2] = compound 30 nM, GSK126 pretreatment: none (vehicle)
[3] = compound 300 nM, GSK126 pretreatment: 5 uM GSK126
[4] = compound 300 nM, GSK126 pretreatment: none (vehicle)

Compound `COc1cccc2c1C(=O)c1c(O)c3c(c(O)c1C2=O)C[C@@](O)(C(=O)CO)C[C@@H]3O[C@H]1C[C@H](N)[C@H](O)[C@H](C)O1` [Doxorubicin hydrochloride; 4'-Epiadriamycin; Doxorubicin HCl] has a relative viability [1] of 0.967 ± 0.022, a relative viability [2] of 0.9737 ± 0.0065 and a relative viability [3] of 0.454 ± 0.027. It also gave a relative viability [4] of 0.463 ± 0.075.
`S=P(N1CC1)(N1CC1)N1CC1` [Thiotepa] gave a relative viability [1] of 1.01 ± 0.054, a relative viability [2] of 0.949 ± 0.017 and a relative viability [3] of 0.919 ± 0.064. The relative viability [4] was 0.935 ± 0.032.
`COc1cc(Nc2ncc(F)c(Nc3ccc4c(n3)N(COP(=O)(O)O)C(=O)C(C)(C)O4)n2)cc(OC)c1OC` was tested, and the relative viability [1] was 0.929 ± 0.03, the relative viability [2] was 0.888 ± 0.056 and the relative viability [3] was 0.952 ± 0.013. The relative viability [4] was 0.983 ± 0.067.
For `FC(F)(F)c1ccc(/C=C/c2nc(COc3ccc(CCCCn4ccnn4)cc3)co2)cc1` [Mubritinib (TAK 165)], the relative viability [1] was 0.798 ± 0.028, the relative viability [2] was 0.837 ± 0.061 and the relative viability [3] was 0.561 ± 0.081. For the same compound, the relative viability [4] was 0.94 ± 0.011.
In the case of `COc1cc2nccc(Oc3ccc(NC(=O)C4(C(=O)Nc5ccc(F)cc5)CC4)cc3)c2cc1OC` [XL184; Cabozantinib], the relative viability [1] is reported as 0.903 ± 0.061, the relative viability [2] is reported as 0.875 ± 0.12 and the relative viability [3] is reported as 0.986 ± 0.043. For the same compound, the relative viability [4] was 0.974 ± 0.014.
Compound `N#CC1(c2ccc(NC(=O)c3cccnc3NCc3ccncc3)cc2)CCCC1` [Apatinib (YN968D1)] has a relative viability [1] of 0.83 ± 0.072, a relative viability [2] of 0.853 ± 0.054 and a relative viability [3] of 0.936 ± 0.085. For the same compound, the relative viability [4] was 0.9943 ± 0.005.
In the case of `OCCn1cc(-c2ccc3c(c2)CC/C3=N\O)c(-c2ccncc2)n1`, the relative viability [1] is reported as 0.948 ± 0.11, the relative viability [2] is reported as 0.989 ± 0.093 and the relative viability [3] is reported as 1.03 ± 0.21. For the same compound, the relative viability [4] was 1.14 ± 0.16.
`CC(C)(C#N)c1cc(Cn2cncn2)cc(C(C)(C)C#N)c1` [Anastrozole; Arimidex] was tested, and the relative viability [1] was 0.743 ± 0.051, the relative viability [2] was 0.792 ± 0.039 and the relative viability [3] was 0.804 ± 0.086. The relative viability [4] was 0.896 ± 0.04.
Compound `CCc1c2c(nc3ccc(OC(=O)N4CCC(N5CCCCC5)CC4)cc13)-c1cc3c(c(=O)n1C2)COC(=O)[C@]3(O)CC` [Irinotecan HCl; Irinotecan hydrochloride] has a relative viability [1] of 0.898 ± 0.038, a relative viability [2] of 0.895 ± 0.018 and a relative viability [3] of 0.931 ± 0.037. The relative viability [4] was 0.917 ± 0.031.
